# Source: PubChem BioAssay (University of Kansas High Throughput Screening Laboratory)
# Hits are enriched below; roughly 3.6% of the tested compounds scored in any of these assays.
# Pf apPOL block: Pf-apPOL DNA polymerase inhibition. AID 1794808. 0.25% of 210,000 active. inhibition, % at 10 µM. Recombinant Pf-apPOL, molecular beacon fluorescence, 1.5 h
# mHTT CaM bind: disrupts binding of mutant huntingtin to calmodulin | AlphaScreen His-mHTT/GST-CaM binding, luminescence | inhibition, % at 15 µM | 3.6% of 190,000 active | P42858 | AID 1671202;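 also: 0% = both proteins with DMSO and 100% = one protein alone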
# The depositor's hits bear a star; · = no result shown; ! = not active in a repeat. Rule as the data show it: active = inhibition above about 50%; inactive = the rest.
SMILES,Pf apPOL block,mHTT CaM bind
COc1ccc(CCNc2ccc(C)cc2)cc1,-4,71*
COc1ccc(OC)c(NC(=O)Cc2ccc([N+](=O)[O-])cc2)c1,1,14
Cc1ccccc1C(=O)N1CCN(c2ccc(Cl)cc2C)C(=O)C1C (configuration not stated),2,-3
COc1cccc(N2C(=O)NC3CC2(C)Oc2ccccc23)c1 (configuration not stated),-4,88*
COc1ccc(NC(=O)c2cc3n(n2)C(C(F)(F)F)CC(c2ccco2)N3)cc1 (configuration not stated),-5,-1
CCC(C)NC(=O)c1cnn2c(C(F)(F)F)cc(-c3ccc(Br)cc3)nc12 (configuration not stated),10,6
Cc1ccc(CNC(=O)N2CCc3nc4cc(-c5ccccc5Cl)[nH]n4c(=O)c3C2)cc1,4,53*
CCOc1ccccc1C1C2=C(CC(C)(C)CC2=O)Nc2nnnn21 (configuration not stated),-3,-3
CCCCC[C@@H](C)N1C[C@H](COCc2ccccc2)Oc2cc(N3CC[C@H](N(C)C)C3)ccc2S1(=O)=O,-19,100*
COc1ccccc1Nc1nc(-c2ccccn2)cs1,-7,97*
CCC(C)NC(=O)c1csc(-c2ccncc2)n1 (configuration not stated),0,-5
FC(F)C(F)(F)C1=CC(c2ccccc2)=NCCN1,-3,-2
COc1cc(C2Nc3c(F)cccc3C3C=CCC32)cc(Br)c1OC (configuration not stated),-5,0
COc1cc(NCc2ccc3c(c2)Cc2ccccc2-3)cc(OC)c1OC,6,59*
O=C(Cc1ccc(F)cc1)Nc1ccc(CN2CCN(c3ccccn3)CC2)cc1,-10,2
O=C1N(c2ccccc2)C(c2ccccc2)N2CCCN12 (configuration not stated),1,0
O=C(c1ccoc1)N1CCCC(c2nc(-c3ccc(F)cc3)n[nH]2)C1 (configuration not stated),4,0
Cn1nnc2c(N3CCN(C(=O)C4c5ccccc5Oc5ccccc54)CC3)ncnc21,-1,58*
COc1ccc(-c2onc(C)c2C(=O)N2CCC(Cc3ccccc3)CC2)cc1,0,99*
S=C(Nc1cccnc1)NC1CCN(Cc2ccccc2)CC1,-16,·
CC(C)c1ccc(N=Cc2c[nH]c3ccccc23)cc1,-1,2
COc1nc(-c2ccccc2)c2cc(Br)ccc2n1,-3,-8
CCN1c2ccc(C)cc2C(=O)NC12CCN(C(=O)c1ccc(OC)cc1OC)CC2,7,23
CCN(CC)CCNc1c([N+](=O)[O-])c(=O)n(C)c2ccccc12,-7,0
COc1ccc(-c2c(O)c3ccc(O)cc3oc2=O)cc1,1,0
SMILES,Pf apPOL block,mHTT CaM bind
CCC(C(=O)Nc1ccc2ncnc(N3CCCC3)c2c1)c1ccccc1 (configuration not stated),6,10
c1ccc(CNc2nc(-c3ccccc3)[n+](-c3ccccc3)s2)cc1,-6,84*
COc1ccc([N+](=O)[O-])cc1NCc1ccccc1F,-1,-46
CCC[C@H]1[C@@H](OC(=O)N2CCOCC2)CC[C@@]23CCCN2C(=O)CCC[C@@H]13,-4,-12
CCCCOc1ccc(NC(=O)CSc2nnc(N)s2)cc1,2,4
NNC(=O)c1nc[nH]c1C(=O)Nc1ccccc1,-7,81*
Nc1c(N)c(N)c(N)c(N)c1N,·,64*
Cc1ccn2c(NC(=O)C(C)Cl)c(-c3cccc(F)c3)nc2c1 (configuration not stated),22,69*
Cc1ccc(C)c(CNC(=O)C2CCCN(c3cnn(Cc4ccccc4)c(=O)c3)C2)c1 (configuration not stated),1,43
CC(=O)Nc1ccc(C2C(C#N)=C(N)OC3=C2C(=O)CC(c2ccccc2)C3)cc1 (configuration not stated),0,0
Cc1ccc(C(=O)NC(Nc2ccccc2C)C(Cl)(Cl)Cl)cc1 (configuration not stated),0,-6
Cc1cccc(C2=NN(c3ccccc3)[C@H](CO)[C@H]2c2ccccc2)c1,-3,87*
C#CCOc1c(Cl)cc(C=O)cc1Cl,0,7
O=C(Nc1ccc2c(c1)OCCO2)c1nn(-c2ccc(Cl)cc2)c(=O)c2ccccc12,-2,6
CCOc1ccccc1C1CC(c2ccc(F)cc2)Nc2nc(N)nn21 (configuration not stated),-2,72*
COc1ccc(C2CC(c3ccccc3OC)n3nc(N)nc3N2)cc1 (configuration not stated),-4,2
CN(C)c1ccc(CNC(=O)c2cn3cc(Cl)ccc3n2)cc1,0,15
Cc1nc(C(F)(F)F)ccc1C(=O)Nc1oc(-c2ccccc2)cc1C#N,-3,·
Cc1ccnc(NC(=O)CSc2ccccn2)c1,-28,·
CCOc1ccc(C2=NC(C(C)C)NC(c3ccccc3O)C2)cc1 (configuration not stated),-5,9
Cc1nnc(NN=C(C(=O)O)C(=O)O)[nH]c1=O,·,14
Cc1cc(C)cc(NC(=O)N2CCC3(CC2)Nc2cc(F)ccc2-n2cccc23)c1,2,71*
c1ccc(Oc2nc(N3CCCCC3)nc3c2CN(Cc2cccnc2)CC3)cc1,-2,53*
Cc1ccc(NC(=O)CC2Nc3cc(C)c(C)cc3NC2=O)c(Br)c1 (configuration not stated),-6,64*!
COc1ccc(NC2=CC(=NS(=O)(=O)c3cc(C)ccc3C)c3ccccc3C2=O)cc1,7,47
SMILES,Pf apPOL block,mHTT CaM bind
Cc1ccc(NC(=O)Cn2nc3c(cc2=O)CCCC3)cc1C,3,0
COc1ccccc1NC(=O)CN(c1ccccc1C)S(=O)(=O)c1ccc(C)cc1,-2,-1
COc1ccc(-c2c3c(=O)n(C)c(=O)n(C)c3cn2C2CCCCC2)cc1,67*,33
CCCN=C(CC)C1=C(O)CC(C)(C)CC1=O,13,-7
COc1ccc(C2CC(=O)Nc3n[nH]c(-c4ccc(Cl)cc4)c32)c(OC)c1 (configuration not stated),-3,39
O=C(Nc1ccc(Br)cc1F)N1CCc2nc[nH]c2C1,-4,-9
CCc1ccc(S(=O)(=O)N=C2C=CC(=O)c3ccccc32)cc1,-2,93*
O=c1sc2c(n1-c1ccccc1)SCC1COc3ccccc3C21 (configuration not stated),-14,66*
CC(=O)N1CCC2(CC1)N=C(c1ccc(C)cc1C)CC(c1cc(Cl)ccc1O)N2 (configuration not stated),-5,88*
O=C(CSc1ccccc1)N1CCOCC1,-9,-2
CCC1(CC)OC(c2cccc([N+](=O)[O-])c2)Nc2ccccc21 (configuration not stated),5,28
COc1cc(C2CC(=O)n3nc(-c4ccc(C)cc4)nc3S2)cc(OC)c1OC (configuration not stated),-7,2
CCOc1ccc(C2CC(c3ccc(Cl)cc3)Nc3ncnn32)cc1OC (configuration not stated),8,43
O=C(CN1CCCC1)N1N=C(c2ccccc2)CC1c1ccc2c(c1)OCO2 (configuration not stated),4,99*
